In PubChem BioAssay AID602431 (Southern Research Specialized Biocontainment Screening …, 2012):
Results with a measured potency or affinity are listed apart. Inconclusive results are not listed. Calls of active or inactive are those of the source. No rule for the calls is given here.

Test: viability loss in Vero cells – cell-based, purified and synthesized samples, set 8, cytotoxicity control for M. tuberculosis inhibitor project (AID 602431)
Conditions: series mostly up to 100 µM; viability: at the top concentration

| Compound | viability |
| --- | --- |
| O=C(c1ccc(CNc2c(N3CCOCC3)c(=O)c2=O)cc1)N1CCN(c2ccccc2)CC1 | 99.7% (inactive) |
| O=C(NCc1ccc(C(=O)N2CCN(c3ccccc3)CC2)cc1)NC1CCCCC1 | 99.6% (inactive) |
| O=C(CSc1nc2ccccc2c(=O)[nH]1)NC1CCOCC1 | 87.4% (inactive) |
| CC(C)CCNC(=O)CSc1nc2c(c(=O)[nH]1)CCCCC2 | 93.8% (inactive) |
| CC(C)CCNC(=O)CSc1nc2ccccc2c(=O)[nH]1 | 88.2% (inactive) |
| O=C(CSc1nc2c(c(=O)[nH]1)CCCC2)NC1CCCCC1 | 85.2% (inactive) |
| O=C(c1ccc(CNc2c(N3CCCC3)c(=O)c2=O)cc1)N1CCN(c2ccccc2)CC1 | 97.1% (inactive) |
| O=C(c1ccc(CNc2c(N3CCOCC3)c(=O)c2=O)cc1)N1CCC(c2ccccc2)CC1 | 94.5% (inactive) |
| CC(C)CCNC(=O)CSc1nc2c(c(=O)[nH]1)CCCC2 | 89.3% (inactive) |
| O=C(CSc1nc2c(c(=O)[nH]1)CCC2)NC1CCCCC1 | 95.9% (inactive) |
| COC(=O)C(Cc1ccccc1)NC(=O)CSc1nc2ccccc2c(=O)[nH]1 (configuration not stated) | 96.1% (inactive) |
| COCCNC(=O)CSc1nc2ccccc2c(=O)[nH]1 | 91.8% (inactive) |
